Shown are actives, neighbours in structure and some others; about 11% of the full set was active somewhere.
L3MBTL1 block = L3MBTL1 (human) inhibition. AlphaScreen L3MBTL1–H3K9me1 peptide binding. Q9Y468. actives 0.66% (n = 230,000). AID 485360. Potency, µM (doses to about 57.1 µM), actives largely listed as inhibitors; note: nearly all actives have a fitted effect of over 60% in size
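AlphaScreen proximity signal between nickel-chelate acceptor and streptavidin donor beads (final 10 ug/mL) reports binding of 50 nM L3MBTL1 to 75 nM biotin-H3 K9me1 peptide; complex incubated with compounds 30 min at room temperature; cefsulodin titration as control.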
PI5P4Ka inh = inhibitors of human PI5P4K alpha | P48426 | AID 652105 | max response, % | actives 1.2% (n = 330,000) | PI5P4Kalpha enzyme, ADP-Glo luminescence, 60 min; stronger effect = lower value; active = max response of -50% or lower; inconclusive = between -30% and -50%; inactive = -30% or higher; note: value at the top dose of about 77 µM
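Single end-point luminescence (ADP-Glo) quantified ADP from PI5P4Kalpha turnover; ATP 5 microM final, 1 h at RT, 0.1% CHAPS and 0.28 mM EGTA in HEPES pH 7.4.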
JMJD2A Tudor inh = JMJD2A Tudor domain (human) inhibition; AlphaScreen JMJD2A-Tudor / H3K4me3 peptide binding; Potency, µM (highest dose often 114 µM), hits mostly inhibitors; actives 4.4% (n = 390,000); note: nearly all actives have a fitted effect of over 50% in size
G9a inh = G9a (human) methyltransferase inhibition; Q96KQ7; G9a H3K9 monomethylation, AlphaScreen, 2 h; Potency, µM (doses to about 102 µM), most hits filed as inhibitors; actives 8.8% (n = 350,000); AID 504332; note: nearly all actives have a fitted effect of over 75% in size
Target sequence (Q96KQ7 913-1193 limits assumed): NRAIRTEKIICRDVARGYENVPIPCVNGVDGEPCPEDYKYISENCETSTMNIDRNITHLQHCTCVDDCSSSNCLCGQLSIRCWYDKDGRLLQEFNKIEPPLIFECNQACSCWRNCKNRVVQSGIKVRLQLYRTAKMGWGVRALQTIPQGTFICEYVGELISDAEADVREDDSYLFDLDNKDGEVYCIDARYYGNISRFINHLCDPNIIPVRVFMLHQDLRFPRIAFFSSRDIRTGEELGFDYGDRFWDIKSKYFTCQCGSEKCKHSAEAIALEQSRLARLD
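AlphaScreen read-out: biotin-H3K9 peptide (500 nM) methylation by 20 nM enzyme with 20 uM SAM, 2 h at room temperature after 15 min compound preincubation; anti-monomethyl H3K9 antibody plus donor/acceptor beads, 10 min dark.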
HP1b binding inh = blocks HP1-beta chromodomain binding to methylated histone tails; Potency, µM (series often up to 114 µM), hits mostly inhibitors; actives 0.56% (n = 390,000); P83916; AlphaScreen HP1-beta / biotin-H3K9me3 peptide binding; note: nearly all actives have a fitted effect of over 70% in size
Target sequence (P83916 whole entry, looked up): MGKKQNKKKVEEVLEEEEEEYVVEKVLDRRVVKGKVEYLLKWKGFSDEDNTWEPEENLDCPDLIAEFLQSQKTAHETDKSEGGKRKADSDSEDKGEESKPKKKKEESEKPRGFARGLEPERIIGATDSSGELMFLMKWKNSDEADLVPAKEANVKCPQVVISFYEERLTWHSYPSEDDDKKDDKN
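AlphaScreen: HP1-beta (50 nM) preformed 30 min with biotin-H3(1-18)K9me3 peptide (50 nM) in PBS pH 7.4, 0.01% Tween-20. Compound added for 30 min at RT, then streptavidin donor/nickel chelate acceptor beads (10 ug/mL) for 30 min.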
BAZ2B block = BAZ2B (human) inhibition. Q9UIF8. AlphaScreen BAZ2B-H3K14Ac peptide displacement. Potency, µM (top dose mostly 114 µM), usual class: inhibitors. actives 4.4% (n = 360,000); note: nearly all actives have a fitted effect of over 60% in size
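AlphaScreen displacement: compounds (up to 110uM) incubated 30 min at room temperature with a preformed 50 nM BAZ2B/50 nM biotinylated H3K14Ac peptide complex in PBS pH 7.4 with Tween-20. Donor and acceptor beads at 10 ug/mL final added, 20 min light-protected before reading.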
Of the large screens only hits and unclear results are named; the others gave an inactive call. Unless noted, calls come from the whole dose curve; as a rule, active = well fitted inhibition curve with a large enough effect; inconclusive = small, poorly fitted or top-dose-only effect; inactive = no such curve, though single readings can be large or run the other way.

COc1ccccc1CNC(=O)c1ccccc1SCC(=O)NCc1ccco1	G9a inh 3.16µM
CCOc1ccc(-n2c(=O)c3c4c(sc3n(CC(=O)NC(C)CC)c2=O)CCC4)cc1 (stereo not given)	none (no result: L3MBTL1 block, PI5P4Ka inh)
COc1ccc(Br)cc1/C=C(\C(=O)O)c1ccc(S(=O)(=O)N2CCCC2)s1	JMJD2A Tudor inh 89µM (no result: G9a inh, BAZ2B block)
Clc1ccc(Cl)c(OCCN2CCCC2)c1	JMJD2A Tudor inh 32µM, G9a inh 50µM, HP1b binding inh inconclusive, BAZ2B block inconclusive
COC(=O)c1nnc(-c2ccccc2)c(-c2ccccc2)n1	G9a inh 32µM (no result: PI5P4Ka inh)
COc1cc(C#Cc2c(-c3cncn3C)n(C)c3ccc(-c4ccc(OC)c(OC)c4)cc23)cc(OC)c1	L3MBTL1 block inconclusive, JMJD2A Tudor inh 45µM, BAZ2B block inconclusive
COc1ccc(CN2CCN(C(=O)c3cc(OC)c(OC)c(OC)c3)CC2)cc1OC	JMJD2A Tudor inh 2.5µM, G9a inh 10µM, BAZ2B block inconclusive (no result: PI5P4Ka inh)
COc1ccc(S(=O)(=O)NCCS(=O)(=O)N2CCN(c3ccccc3)CC2)cc1	none
O=C(CNC(=O)C1CCCCC1)OCC(=O)c1ccc2c(c1)CCC2	none (no result: L3MBTL1 block, PI5P4Ka inh, G9a inh, BAZ2B block)
CSc1nnc(N2C(=O)C(O)=C(C(=O)c3ccco3)C2c2ccc(F)cc2)s1 (stereo not given)	G9a inh 22µM, BAZ2B block inconclusive (no result: L3MBTL1 block)
CN(CCC1CCCCO1)C(=O)CCc1nnc(Cc2c[nH]c3ccccc23)o1 (stereo not given)	G9a inh 79µM (no result: L3MBTL1 block)
COc1ccc(C)cc1Nc1n[n+](-c2ccccc2)c(-c2ccc(C(=O)O)cc2)s1	JMJD2A Tudor inh 35µM, G9a inh 10µM, BAZ2B block 40µM
COc1ccc(NC2CCCN(C(=O)CCC(=O)c3ccc(F)cc3)C2)cc1 (stereo not given)	JMJD2A Tudor inh inconclusive, BAZ2B block 40µM (no result: L3MBTL1 block, G9a inh)
CCc1ccc2oc(C(=O)NCCc3ccc(OC)c(OC)c3)cc(=O)c2c1	none (no result: L3MBTL1 block, PI5P4Ka inh)
CC(=O)Nc1c(O)c2ccccc2[nH]c1=O	G9a inh 50µM
O=C(CSc1nncn2c1cc1sccc12)Nc1ccc(Br)cc1F	none (no result: L3MBTL1 block, PI5P4Ka inh)
CNC(=O)c1c(C)[nH]c(=S)c(C#N)c1-c1ccco1	PI5P4Ka inh inconclusive, JMJD2A Tudor inh 17.8µM, HP1b binding inh inconclusive, BAZ2B block inconclusive (no result: G9a inh)
CCC(C)Sc1nnc(CSc2nc(C)cc(C)n2)n1C (stereo not given)	none
O=C(O)c1c2c(nc3ccc(S(=O)(=O)N4CCC(C(=O)NC5CCCCCC5)CC4)cc13)CCCC2	JMJD2A Tudor inh inconclusive, G9a inh 40µM, BAZ2B block 50µM (no result: L3MBTL1 block)
Cc1cccc2cccnc12	none
CSc1cccc(N2CC(C(=O)Nc3cccc(S(=O)(=O)N4CCCC4)c3)CC2=O)c1 (stereo not given)	JMJD2A Tudor inh inconclusive, G9a inh 11µM, BAZ2B block inconclusive
Cc1ccccc1NC(=O)c1c(C)[nH]c(=S)c(C#N)c1-c1ccco1	PI5P4Ka inh -63.2, G9a inh 1.26µM
Cc1ccc(C(C)C)c(OCCOCCN2CCNCC2)c1	none (no result: L3MBTL1 block, G9a inh, BAZ2B block)
O=C(COCc1cc(-c2ccc(F)cc2)on1)Nc1cccc(Cl)c1Cl	none (no result: L3MBTL1 block, PI5P4Ka inh)
O=[N+]([O-])c1cc(-n2cnnn2)ccc1N1CCC(Cc2ccccc2)CC1	L3MBTL1 block inconclusive, JMJD2A Tudor inh 10µM, BAZ2B block 28µM (no result: PI5P4Ka inh)
CC1CCN(C(=O)CSc2nc(-c3ccc(C(C)C)cc3)no2)CC1	none (no result: L3MBTL1 block, PI5P4Ka inh)
CCN1C/C(=C/c2ccc(N3CCOCC3)cc2)C(=O)/C(=C/c2ccc(N3CCOCC3)cc2)C1	G9a inh 40µM, BAZ2B block inconclusive
CC(C)Sc1ccccc1C(=O)Nc1ccc2c(c1)n(C)c(=O)n2C	G9a inh 6.3µM, BAZ2B block 56µM
N#CCC(=O)Nc1ccc(C(=O)OCC(=O)c2ccc3c(c2)OCCO3)cc1	PI5P4Ka inh -74, JMJD2A Tudor inh 18µM
CCSc1ncc(Cl)c(C(=O)Nc2sc3c(c2C(=O)NCc2cccnc2)CCCC3)n1	JMJD2A Tudor inh 100µM (no result: PI5P4Ka inh)
CCCCNC(=O)c1nn(C)c2c1CSc1ccccc1-2	JMJD2A Tudor inh inconclusive, G9a inh 16µM, BAZ2B block inconclusive (no result: L3MBTL1 block, PI5P4Ka inh)
COc1ccc(/C=C2\SC(=S)N(CC(=O)OCC(=O)Nc3ccc(C)cc3Cl)C2=O)cc1	JMJD2A Tudor inh inconclusive, G9a inh 14.1µM
CN(C)CCCNCCCNC(=O)c1ccccn1	G9a inh inconclusive
Cc1ccc(/C=C2\C(=O)NC(=O)N2C)o1	G9a inh 35.5µM (no result: L3MBTL1 block)
C#CCOCCOCCOCCNc1nc(N2CCN(C(=O)[C@H](CCCCN)n3cc([C@@H](N)CO)nn3)CC2)nc(N2CCN(C(=O)[C@H](Cc3cc4ccccc4[nH]3)n3cc([C@@H](N)CO)nn3)CC2)n1	G9a inh inconclusive, BAZ2B block 22µM (no result: L3MBTL1 block, PI5P4Ka inh, JMJD2A Tudor inh, HP1b binding inh)
CCOc1ccc2c(c1)C(c1cccs1)=NNC(c1cccnc1)=N2	JMJD2A Tudor inh inconclusive, BAZ2B block 71µM
COc1ccc(NCc2cccn2-c2nnc(N3CCOCC3)s2)c(OC)c1	G9a inh inconclusive (no result: L3MBTL1 block, PI5P4Ka inh)
CC(C)CCNC(=O)CCCN1C(=O)c2ccccc2Sc2ncccc21	none (no result: L3MBTL1 block, PI5P4Ka inh)
COc1ccc(NC(=O)CSCC(=O)Nc2sccc2C#N)cc1	G9a inh 40µM
O=C(CCc1ccccc1)N(Cc1cccnc1)c1nc2ccc(F)cc2s1	none (no result: L3MBTL1 block, PI5P4Ka inh)
COc1ccc(NC2CCCN(C(=O)c3cccnc3)C2)cc1 (stereo not given)	none (no result: L3MBTL1 block)
CN(Cc1ccco1)c1cc(-c2cccc(NS(C)(=O)=O)c2)ncn1	none (no result: L3MBTL1 block, PI5P4Ka inh, JMJD2A Tudor inh, HP1b binding inh, BAZ2B block)

Compound activity (PubChem)
